Assay results published in PubChem BioAssay (NCATS).
Results filed as inconclusive are left out. Active and inactive are the calls of the source. Calls come from the whole dose curve; as a rule, active = well fitted curve in the direction sought with a large enough effect; inconclusive = small, poorly fitted or top-dose-only effect, or another doubt; inactive = no such curve, though single readings can be large; an effect the other way counts as inactive or inconclusive.

Key:
[1] = Panc-1005 Cancer Cell Toxicity qHTS against the NCATS CANVASS Library (AID 1347349); note: nearly all actives have a fitted effect of over 60% in size
Summary of the method: (§1)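 Following a 4 h pre-incubation of 1000 seeded cells, compounds were pinned in an 11-pnt dilution series and left for 72 h; viability then came from CellTiter-Glo.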

[2] = SW1088 Cancer Cell Toxicity qHTS against the NCATS CANVASS Library (AID 1347350); note: nearly all actives have a fitted effect of over 75% in size
Summary of the method: as §1

[3] = U-118MG Cancer Cell Toxicity qHTS against the NCATS CANVASS Library (AID 1347351); details: U-118MG viability, CellTiter-Glo luminescence, 72 h; at 38.3 µM (top of the series)
Summary of the method: as §1

[4] = COV-362 Cancer Cell Toxicity qHTS against the NCATS CANVASS Library (AID 1347352)
Summary of the method: (§2)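 Cells were seeded at 1000 per well and allowed to settle 4 hours at 37 degrees C before pin transfer of compounds as an 11-point series. Viability was read by CellTiter-Glo luminescence after 72 hours' exposure.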

[5] = A2780 Cisplatin Sensitive Ovarian Cancer Cell Toxicity qHTS against the NCATS CANVASS Library (AID 1347353); details: A2780 ovarian cancer viability, ATPLite luminescence, 72 h; at 46.1 µM (top of the series); note: nearly all actives have a fitted effect of over 60% in size
Summary of the method: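 A2780 cisplatin-sensitive cells (750 per well) were seeded, left 4 h at 37 °C, then pin-dosed in an 11-point series. After 72 h at 37 °C/5% CO2, viability was measured as ATPLite luminescence.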

[6] = UWB1.289-WTBRCA1 Cancer Cell Toxicity qHTS against the NCATS CANVASS Library (AID 1347354); details: UWB1.289-WTBRCA1 viability, CellTiter-Glo luminescence, 72 h; at 38.3 µM (top of the series)
Summary of the method: as §2

[7] = HEK-293 Cancer Cell Toxicity qHTS against the NCATS CANVASS Library (AID 1347355); details: HEK-293 viability, CellTiter-Glo luminescence, 72 h; at 46.1 µM (top of the series); note: nearly all actives have a fitted effect of over 65% in size
Summary of the method: as §2

[8] = HPAF-II 24hr Apoptosis Induction qHTS against the NCATS CANVASS Library (AID 1347356)
Summary of the method: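 HPAF-II cells (500/well) in DMEM + 10% FBS were treated with an 11-point compound series for 24 hours at 37 degrees C. Caspase-3/7 activity was then read by Caspase-Glo DEVD luminescence after 15 min.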

[9] = HEK293 18hr Apoptosis Induction qHTS against the NCATS CANVASS Library (AID 1347357)
Summary of the method: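 Luminescent caspase-3/7 signal is measured in HEK293 cells exposed for 18 hours to an 11-point concentration series; doxorubicin serves as the plate control.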

[10] = HPAF-II 12hr Apoptosis Induction qHTS against the NCATS CANVASS Library (AID 1347358)
Summary of the method: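 HPAF-II cells (500/well, DMEM + 10% FBS) were exposed to compounds for 12 hours at 37 degrees C. Caspase-3/7 activity was then read by Caspase-Glo 3/7 luminescence after 15 min at room temperature.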

[11] = HEK293 24hr Apoptosis Induction qHTS against the NCATS CANVASS Library (AID 1347359)
Summary of the method: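 HEK293 cells (500/well, DMEM + 10% FBS) were exposed to compounds in an 11-point series for 24 hours at 37 degrees C, then caspase-3/7 activity was read by Caspase-Glo DEVD luciferase luminescence after 15 min.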

[12] = HPAF-II 18hr Apoptosis Induction qHTS against the NCATS CANVASS Library (AID 1347360)
Summary of the method: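 Apoptosis was scored as caspase-3/7 activity in HPAF-II pancreatic cancer cells treated 18 hours with an 11-point concentration series.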

[13] = HEK293 12hr Apoptosis Induction qHTS against the NCATS CANVASS Library (AID 1347361)
Summary of the method: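 Apoptosis in HEK293 was scored as caspase-3/7 luminescence following 12 h treatment with a compound concentration series in qHTS format.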

[14] = test system: NAD(P)H diaphorase (Clostridium kluyveri); assay: Diaphorse counterscreen qHTS: Assay Interference Panel against the NCATS CANVASS Library (AID 1347362)
Summary of the method: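 Clostridium kluyveri diaphorase in PBS with 0.01% Tween-20 was preincubated 15 min at room temperature in the dark with compounds (11-point series). Resorufin fluorescence (ex 525/20, em 598/25) was read 5 min after adding resazurin/NADH.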

[15] = molecular target: Luciferin 4-monooxygenase (Photinus pyralis) (UniProt P08659); assay: Firefly luciferase counterscreen qHTS: Assay Interference Panel against the NCATS CANVASS Library (AID 1347363)
Summary of the method: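 Purified P. pyralis luciferase was added to compounds (11-point series) preincubated 15 min at room temperature with substrate containing 0.013 mM D-luciferin and 0.013 mM ATP; luminescence was read after 5 min.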

[16] = KB-8-5-11 Cancer Cell Toxicity qHTS against the NCATS CANVASS Library (AID 1347364); details: KB-8-5-11 MDR cells viability, CellTiter-Glo, 72 h; at 46.1 µM (top of the series); note: nearly all actives have a fitted effect of over 75% in size
Summary of the method: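 KB-8-5-11 cells (500/well) in DMEM + 10% FBS were exposed to compounds in an 11-point qHTS series for 72 hr at 37C, 5% CO2. Viability was read by CellTiter-Glo luminescence.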

[17] = SDT Cancer Cell Toxicity qHTS against the NCATS CANVASS Library (AID 1347365); details: SDT dog glioma viability, ATP luminescence, 72 h; at 46.1 µM (top of the series); note: nearly all actives have a fitted effect of over 60% in size
Summary of the method: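 SDT canine glioma cells (500 cells/well) were exposed to compounds in an 11-point series for 72 hr at 37C, 5% CO2; viability was read as ATP content by CellTiterGlo luminescence.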

[18] = KB-3-1 Cancer Cell Toxicity qHTS against the NCATS CANVASS Library (AID 1347366); note: nearly all actives have a fitted effect of over 75% in size
Summary of the method: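 Seed KB-3-1 cells at 500/well in DMEM with 10% FBS, add compounds, incubate 72 hr at 37C and 5% CO2, then add CellTiter-Glo and read luminescence after 10 minutes.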

[19] = qHTS for ATAD5 Agonist screened against the NCATS CANVASS Library (AID 1347367);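 note: luciferase reporter driven by ATAD5 which rises upon DNA damage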
Summary of the method: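 Step one plated reporter cells and let them acclimate 5hr. Step two pinned compounds with MMS as positive and 0.46% DMSO as negative control. After 16hr incubation, fluorescence viability then luminescence were read.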

[20] = G06 Cancer Cell Toxicity qHTS against the NCATS CANVASS Library (AID 1347368); details: G06 dog glioma cells, viability ATP luminescence, 72 h; at 46.1 µM (top of the series); note: nearly all actives have a fitted effect of over 60% in size
Summary of the method: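 G06 dog glioma cells seeded at 500 cells/well were exposed to compounds (11-point qHTS series) for 72 hr at 37C, 5% CO2; viability read as ATP content by CellTiterGlo luminescence.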

Measured: outcome

Chain of Luciferin 4-monooxygenase (Photinus pyralis) (P08659 whole entry, looked up): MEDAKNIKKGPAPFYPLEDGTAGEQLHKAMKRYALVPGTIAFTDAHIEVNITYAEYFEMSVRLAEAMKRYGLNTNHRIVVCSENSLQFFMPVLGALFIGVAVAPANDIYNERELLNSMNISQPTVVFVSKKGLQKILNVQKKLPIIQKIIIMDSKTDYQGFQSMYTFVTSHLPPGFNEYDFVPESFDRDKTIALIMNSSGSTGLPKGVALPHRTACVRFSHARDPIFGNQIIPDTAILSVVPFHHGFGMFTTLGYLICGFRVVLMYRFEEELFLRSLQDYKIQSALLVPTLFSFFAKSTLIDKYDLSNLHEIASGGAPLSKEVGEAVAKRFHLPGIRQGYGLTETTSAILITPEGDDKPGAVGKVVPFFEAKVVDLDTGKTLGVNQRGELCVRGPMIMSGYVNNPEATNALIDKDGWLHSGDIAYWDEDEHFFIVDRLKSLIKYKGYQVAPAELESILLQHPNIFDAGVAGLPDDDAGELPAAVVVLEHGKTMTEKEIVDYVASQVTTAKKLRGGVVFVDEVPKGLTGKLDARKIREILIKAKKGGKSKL

NCC(O)c1ccc(O)cc1 (stereo not given)
inactive: all assays above
